Experimental data taken from the supplement of paper PMC11417369.
± gives the standard deviation of the averaged measurements. In all, about 25,000 sequences were measured (“ln(normalized median fluorescence intensity)”: median about 8.6, highest 2% from about 10 on). The sample as a whole holds a higher share of the highest values than the screen did.

Tested on: PfAP2-EXP AP2 domain (GST-tagged)
Experiment: gcPBM binding intensity (ln(normalized median fluorescence intensity)); higher = stronger DNA binding
In short: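 Plasmodium falciparum DNA-binding domains carrying a GST tag were expressed in E. coli and applied for 1 h, at about 25 μg on average, to an Agilent 4 × 180k array. The array held primer-extended double-stranded 36-bp intergenic genomic probes together with negative controls, and binding took place in 1× PBS with 1% milk, 0.2 mg/ml BSA, 0.5% salmon testes DNA and 0.03% Triton X-100. An Alexa488 anti-GST antibody detected bound protein, and the array was scanned at 488 nm. Binding intensity is taken as the highest Masliner-normalised natural-log median intensity across replicate spots of either probe orientation.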

Sequence | gcPBM binding intensity (ln)
ACATATAATATAAATTGTACATATAAATATATTATT [XGTACX_site4268] | 8.38 ± 0.32
TTTTATAAAGAACACAGACACACAAAGAAAGAACCA [CACACA_site4174] | 9.02 ± 0.6
ACTTTACGAATTAAGAGTACTTATTTAAGGAACACT [XGTACX_site7919] | 8.52 ± 0.37
CCTAAATAAATGGACACACACATATATATATATATA [CACACA_site1439] | 10.2 ± 0.32
ATGGTCTGTTAAAGATGTACTTTTTAAAAATAAACG [XGTACX_site2583] | 8.48 ± 0.25
TTTCAAAAATGAGTTACACACACACGGATATAAATA [CACACA_site7116] | 8.88 ± 0.56
AAAAGGAACGGACACACACACATATATATATATATA [CACACA_site5894] | 10.2 ± 0.49
ATCAAAAATGTTATATATATATATATATATATATAT [TGCATGCA_negctrl_site71] | 10.2 ± 0.45
GAATAAAAAATATATGTGCACATATAAACTTAAAAT [GTGCAC_site9554] | 8.9 ± 0.3
TTTAATCATATGTTATATAATAAGCCCCCCCCCCAA [CACACA_negctrl_site486] | 11 ± 0.12
ATATATATATATATATGTACATAAATATTTTAAAAT [XGTACX_site4980] | 10.3 ± 0.4
TAAATATATATATACACACACATACACAAAAAAAAA [CACACA_site3580] | 8.73 ± 0.42
AAATGCGCCATGTGTACACATATATATATATATATA [CACACA_site4649] | 10.3 ± 0.33
TTATTATTATTACTAGTGCATTAATTATATATGTAA | 8.72 ± 0.13
GTTTTTATCATATCATGTACGTATTTTATTTTTTTT [XGTACX_site8643] | 9.03 ± 0.32
AATAAATTAATTTTGGGTACATATATATATATATAT [XGTACX_site3807] | 10.2 ± 0.23
ATGTACTATAGGCACACACACTCACATATATATATA [CACACA_site5745] | 9.96 ± 0.22
AATATTATAAATGTCACACATATATTCAAATATATA [CACACA_site4736] | 8.29 ± 0.38
TAATTTTTTAAACACACACACATATATATATATATA [CACACA_site4230] | 10.2 ± 0.3
ATAATATAATATATATGTACACATCCTTTTTGTGTA [XGTACX_site2879] | 8.62 ± 0.4
AAAAATTTTAATTAGGAACACACATATATATATATA [CACACA_site9016] | 10.1 ± 0.27
TACAATTGTAAAGGCGCACACATATATATATATATA [CACACA_site1392] | 10.3 ± 0.59

Sequence | gcPBM binding intensity (ln)
ATATATATATATATATGTACTTAAAAAATATATACA [XGTACX_site8952] | 10.2 ± 0.53
ATATGTTTTTTTTTTTTTTTTTAATTTGTCATAAAT [CACACA_negctrl_site1208] | 8.35 ± 0.49
CATCCAAAAATATTATGTACTAAATTTGGATGTATT [XGTACX_site3954] | 8.48 ± 0.47
TATACATGTATATATTGTACATATGTTTTTTTTACA [XGTACX_site3300] | 8.86 ± 0.57
ATATATATATATATATGGTAAAGTAAAAGGAAATAC [XGTACX_negctrl_site45] | 10.3 ± 0.3
TTATTATATAAAATAAATAACAAAAAAAATAAAATA [GTGCAC_negctrl_site548] | 8.45 ± 0.43
GTTTGTATGTCCAAATGTACATATGATTTTATGAAA [XGTACX_site6595] | 8.72 ± 0.28
ATACTAAAAATGAATGTACACATATATATATATATA [TGCATGCA_negctrl_site209] | 10.2 ± 0.33
ATTTTATTTTTTCACACACACATATATATATATATA [CACACA_site3334] | 10.2 ± 0.32
AAAATTGTTATTTTATGTACTTATATTTATTTATTT [XGTACX_site3478] | 8.53 ± 0.27
AAGGTAAAATATAAGTGTACTTTTTCTTAATCTTCG [XGTACX_site514] | 8.31 ± 0.15
TTATTGTAAATATATGCATGTGCAAAATGAAAAAAA [TGCATGCA_site399] | 9.07 ± 0.18
ATTCTATATTTAAATGCATGCACTTTCTATTTTTTT [TGCATGCA_site435] | 10.6 ± 0.52
TATATATATAAACACACACACATATATATATATATA [CACACA_site4584] | 10.1 ± 0.35
CATAAAAATGGATACACACACATAATATATTTATAT [CACACA_site7669] | 8.61 ± 0.4
GAAGGAATATACAATTGTACTTGGCAAAAAAAAAAA [XGTACX_site1884] | 8.74 ± 0.67
TTTTTTTTTTTTTTGGGTACATAATAATAACAAGTG [XGTACX_site1034] | 8.28 ± 0.32
ATATATATATATATATGTACTTATTAAGATTAAAAA [XGTACX_site61] | 10.2 ± 0.2
AAAAGGAACAGACACACACACATATATATATATATA [CACACA_site3587] | 10.3 ± 0.25
TATATATATATATATTGTACTTTATATGTTCTTATA [XGTACX_site7545] | 10.3 ± 0.11
AATATGTATCCATACACACATACATTTTATTTGCAA [CACACA_site874] | 8.65 ± 0.45
TTTATATCTTATTATAGGAAAATGAATATTTTCTCT [TGCATGCA_negctrl_site478] | 8.19 ± 0.36

Sequence | gcPBM binding intensity (ln)
TACATATACATATACACACACACACCCAAATAAATA [CACACA_site1344] | 8.86 ± 0.51
GTTATACATTTGAAAAGTACTCATGATTTTTTTTTT [XGTACX_site8177] | 8.75 ± 0.45
ATCCATCTTTTAATTTGTACTTATTCTTTTTTCTTT [XGTACX_site5299] | 9 ± 0.67
AAAAAAAGAAATAATAAAAAATATATATATATATAT [GTGCAC_negctrl_site702] | 10.1 ± 0.44
ATATATATATATATATGTACACATATATATACTCAC [XGTACX_site8043] | 10 ± 0.4
ATATATATATATATATGTACTTATTTATTTTATATA [XGTACX_site8810] | 10.2 ± 0.24
ATAAAAAAATATAAATGTACATATATATATATATAT [XGTACX_site5620] | 10.2 ± 0.2
ATTATACTTTCCATTCGTACATATATAAATAAATAA [XGTACX_site6245] | 8.93 ± 0.35
ATTAATTTTAATAAAGGTACACGTAGTTTTTTATTA [XGTACX_site7868] | 8.16 ± 0.34
AATATATAAATATTGTGTACTTATTTTTTTATATGT [XGTACX_site4377] | 8.49 ± 0.18
ATAACACAAAATTGTTGTACACGTGTTAATAAGTGA [XGTACX_site4452] | 9.12 ± 0.33
ATATAAAAATTAAAATGTACATATCTTATTATAATA [XGTACX_site983] | 8.32 ± 0.34
AAAAAAAACGGACACACACACATACAAAATATATAT [CACACA_site4910] | 8.7 ± 0.38
TACAAATATATATGCACACACATATATGTATATGTG [CACACA_site3075] | 8.65 ± 0.26
AAAACACAAAAAAAATGTACACATATATATATATAT [XGTACX_site8509] | 10 ± 0.38
ATATATATATATATAGTGCAAATATCTTCTTTATAA | 10.3 ± 0.3
GCCATTAATTTATACACACACATTATGATTTTTTAT [CACACA_site754] | 8.86 ± 0.28
AAAATAAAATTAGTTGCATGCAACTTAAACAGAAAT [TGCATGCA_site860] | 10.3 ± 0.35
ATAAATATATATATCACACATATATAATTATATATA [CACACA_site4787] | 8.46 ± 0.3
GTAAGTTGTGCATTCACACACATATATATATATATA [CACACA_site3303] | 10.2 ± 0.28
CGTATGTGCGGACATGCATGCAATATACAAGAAAAA [TGCATGCA_site145] | 10.2 ± 0.28
ATATATATATATATATGTACTTATTTATATATTTAT [XGTACX_site7811] | 10.1 ± 0.25

Sequence | gcPBM binding intensity (ln)
AAAAAAATAAATAAATGTACATATATAAAACATTGT [XGTACX_site2136] | 8.87 ± 0.33
TATAATCATAAATACACACACATATATATATATATA [CACACA_site5224] | 10.2 ± 0.42
AAAATATATATGTATGTTTATATGTTTATATATATT [XGTACX_negctrl_site337] | 8.18 ± 0.49
AATAAAAAACATGAAAGTACTTTAAAAAAGGTAATA [XGTACX_site1897] | 8.9 ± 0.45
AAATTAATAAGTCACACACACATATATAATATATAT [CACACA_site799] | 8.54 ± 0.36
CCACTAATAAATATTACACACATATAGATTTATATT [CACACA_site7465] | 8.41 ± 0.44
TATTATTTTTCATATGCATGCAAAAATAAAAAAATA [TGCATGCA_site350] | 9.63 ± 0.35
TGGTAAATTTACCGTTGTACATTCATTTATAACATT [XGTACX_site8910] | 8.68 ± 0.42
TAGCGTACATTTCATTGTAATCATAAAAAATAAAGA [CACACA_negctrl_site447] | 8.56 ± 0.49
TATTTTACTTTAAAAATGGAAAAAAAAAAGAATATT [CACACA_negctrl_site1360] | 8.38 ± 0.47
ATTTAGAAAAATAAAACACACATATATATGTAAATA [CACACA_site4113] | 8.66 ± 0.48
TACATTTTTATTTTTACACACATATATATATATATA [CACACA_site1021] | 10.1 ± 0.31
AATATATATATATATACACACACACCGATATATATA [CACACA_site8158] | 8.79 ± 0.33
TATTATAGTATATATTGTACATATATATATTTTTTA [XGTACX_site8831] | 8.35 ± 0.37
ATATAATTAAAATGCTCACACACATAAAAAAAAATT [CACACA_site2148] | 8.43 ± 0.55
TTTTTATTGTTATAGTTATAATATATTATTTGATTA [XGTACX_negctrl_site27] | 8.44 ± 0.4
ACATGTATACTTTTTACGAAAAAAAAAAAAAAAAAA [CACACA_negctrl_site1638] | 8.09 ± 0.45
TAGATACATACACGCACACACATATATATATATATA [CACACA_site12] | 10.2 ± 0.29
TTAACATATTTGTTAGTGCATTTTGATATTACACAT [GTGCAC_site9978] | 8.6 ± 0.33
CACAAAAATGTAATCACACATATATATATATATATA [CACACA_site5818] | 10.1 ± 0.38
ACTATAAATATATACACATGCGCACACACAAGTGGG [TGCATGCA_site432] | 8.77 ± 0.39
TATTCCTTCTACAATTAAATAATTATAATAAATATA [GTGCAC_negctrl_site26] | 8.46 ± 0.46
